Data: PubChem BioAssay (NCATS)
Records with an inconclusive call do not appear. Calls of active or inactive are those of the source. The call rests on the fitted dose curve; in most records, active means well fitted curve in the direction sought with a large enough effect; inconclusive means small, poorly fitted or top-dose-only effect, or another doubt; inactive means no such curve, though single readings can be large; an effect the other way counts as inactive or inconclusive.

Tests used:
[1] = qHTS of pediatric cancer cell lines to identify multiple opportunities for drug repurposing: Confirmatory screen for SK-N-MC cells (AID 1347111);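 further: cells exposed to compound for 48 h before the readout; nearly all actives have a fitted effect of over 70% in size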; further: potency means the concentration at half of the fitted maximal effect;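 on activity change, negative = cytotoxic: plate controls were DMSO for no effect and bortezomib for full effect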
Method in brief: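 Seed 500-1,000 cells/well; rest 5 h at 37 degrees C. Pin-transfer compounds, 11-point titration. Incubate 48 h. Add CellTiter-Glo, 15 min RT, read luminescence.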

[2] = qHTS of pediatric cancer cell lines to identify multiple opportunities for drug repurposing: Confirmatory screen for BT-12 cells (AID 1347112); further: nearly all actives have a fitted effect of over 55% in size; further: potency means the concentration at half of the fitted maximal effect; on activity change, negative = cytotoxic: on the % scale 0 is the no-effect control and ±100 the full control effect
Method in brief: (§1)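 Cells (500-1,000/well) rested 5 h, then received compounds for 48 h; metabolically active cells were measured by CellTiter-Glo luminescence. Final concentrations spanned up to 46 µM (MIPE, 11-point) or 0.59 nM-46 µM (NPC, 8-point) in primary screens, 11-point in follow-ups.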

[3] = qHTS of pediatric cancer cell lines to identify multiple opportunities for drug repurposing: Confirmatory screen for DAOY cells (AID 1347114); further: on the % scale 0 is the no-effect control and ±100 the full control effect; nearly all actives have a fitted effect of over 65% in size
Method in brief: (§2)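 Viability measured as metabolically active cells via CellTiter-Glo luminescence following 48 hours of compound exposure, 11-point dilutions in confirmatory testing. 500-1,000 cells/well plated 5 hours before dosing; controls were DMSO and 2.3 µM bortezomib.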

[4] = qHTS of pediatric cancer cell lines to identify multiple opportunities for drug repurposing: Confirmatory screen for SJ-GBM2 cells (AID 1347116); further: nearly all actives have a fitted effect of over 60% in size; further: potency means the concentration at half of the fitted maximal effect;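 on activity change, negative = cytotoxic: plate controls were DMSO for no effect and bortezomib for full effect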
Method in brief: as §2

[5] = qHTS of pediatric cancer cell lines to identify multiple opportunities for drug repurposing: Confirmatory screen for BT-37 cells (AID 1347117); further: nearly all actives have a fitted effect of over 55% in size; further: potency means the concentration at half of the fitted maximal effect;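 on activity change, negative = cytotoxic: plate controls were DMSO for no effect and bortezomib for full effect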
Method in brief: as §1

[6] = qHTS of pediatric cancer cell lines to identify multiple opportunities for drug repurposing: Confirmatory screen for TC32 cells (AID 1347118);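 further: cells exposed to compound for 48 h before the read; nearly all actives have a fitted effect of over 65% in size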; further: potency means the concentration at half of the fitted maximal effect; on activity change, negative = cytotoxicity: on the % scale 0 is the no-effect control and ±100 the full control effect
Method in brief: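 Luminescent CellTiter-Glo read-out of metabolically active TC32 cells after 48 h compound exposure. Primary: MIPE 11-point, 0.78 nM–46 µM; NPC 8-point, 0.59 nM–46 µM. Confirmatory: 11-point dilutions.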

[7] = qHTS of pediatric cancer cell lines to identify multiple opportunities for drug repurposing: Confirmatory screen for MG 63 (6-TG R) cells (AID 1347119); further: nearly all actives have a fitted effect of over 55% in size; further: potency means the concentration at half of the fitted maximal effect;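 on activity change, negative = cytotoxicity: plate controls were DMSO neutral control for no effect and bortezomib for full effect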
Method in brief: as §1

[8] = qHTS of pediatric cancer cell lines to identify multiple opportunities for drug repurposing: Confirmatory screen for control Hh wild type fibroblast cells (AID 1347121);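 further: plate controls were DMSO for no effect and bortezomib for full effect; nearly all actives have a fitted effect of over 70% in size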
Method in brief: as §1

[9] = qHTS of pediatric cancer cell lines to identify multiple opportunities for drug repurposing: Confirmatory screen for U-2 OS cells (AID 1347122); details: outcome: dose series up to 45.9 µM; further: nearly all actives have a fitted effect of over 65% in size;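 on activity change, negative = cytotoxicity: plate controls were DMSO for no effect and bortezomib for full effect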
Method in brief: as §1

[10] = qHTS of pediatric cancer cell lines to identify multiple opportunities for drug repurposing: Confirmatory screen for Rh41 cells (AID 1347123);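 further: plate controls were DMSO for no effect and bortezomib for full effect; nearly all actives have a fitted effect of over 60% in size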
Method in brief: as §1

[11] = qHTS of pediatric cancer cell lines to identify multiple opportunities for drug repurposing: Confirmatory screen for RD cells (AID 1347124);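 further: cells exposed to compound for 48 h before viability readout; nearly all actives have a fitted effect of over 65% in size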; further: potency means the concentration at half of the fitted maximal effect; on activity change, negative = cytotoxic: on the % scale 0 is the no-effect control and ±100 the full control effect
Method in brief: as §1

[12] = qHTS of pediatric cancer cell lines to identify multiple opportunities for drug repurposing: Confirmatory screen for Rh18 cells (AID 1347125); further: on the % scale 0 is the no-effect control and ±100 the full control effect; nearly all actives have a fitted effect of over 55% in size
Method in brief: as §1

[13] = qHTS of pediatric cancer cell lines to identify multiple opportunities for drug repurposing: Confirmatory screen for Rh30 cells (AID 1347126)
Method in brief: as §1

[14] = qHTS of pediatric cancer cell lines to identify multiple opportunities for drug repurposing: Confirmatory screen for Saos-2 cells (AID 1347127);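 further: plate controls were DMSO for no effect and bortezomib for full effect; nearly all actives have a fitted effect of over 60% in size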
Method in brief: as §1

[15] = qHTS of pediatric cancer cell lines to identify multiple opportunities for drug repurposing: Confirmatory screen for SK-N-SH cells (AID 1347129);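 further: cells exposed to compound for 48 h before viability read; plate controls were DMSO for no effect and bortezomib control for full effect; nearly all actives have a fitted effect of over 60% in size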
Method in brief: as §1

[16] = qHTS of pediatric cancer cell lines to identify multiple opportunities for drug repurposing: Confirmatory screen for A673 cells (AID 1347110); further: potency means the concentration at half of the fitted maximal effect;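 on activity change, negative = cytotoxicity: plate controls were DMSO neutral control for no effect and bortezomib positive control for full effect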
Method in brief: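 Forty-eight-hour viability assay. Follow-up compounds ran at 11-point dilutions; positive control bortezomib at 2.3 uM final, neutral control DMSO.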

[17] = qHTS of pediatric cancer cell lines to identify multiple opportunities for drug repurposing: Confirmatory screen for NB-EBc1 cells (AID 1347115);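 further: cells exposed to compound for 48 h before the viability read; nearly all actives have a fitted effect of over 45% in size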; further: potency means the concentration at half of the fitted maximal effect; on activity change, negative = cytotoxic: on the % scale 0 is the no-effect control and ±100 the full control effect
Method in brief: as §1

[18] = qHTS of pediatric cancer cell lines to identify multiple opportunities for drug repurposing: Confirmatory screen for OHS-50 cells (AID 1347128)
Method in brief: as §1

[19] = qHTS of pediatric cancer cell lines to identify multiple opportunities for drug repurposing: Confirmatory screen for LAN-5 cells (AID 1347113); further: nearly all actives have a fitted effect of over 65% in size
Method in brief: as §1

[20] = molecular target: N-terminal Xaa-Pro-Lys N-methyltransferase 1 (Homo sapiens) (UniProt Q9BV86); experiment: qHTS Assay for Inhibitors of N-terminal methyltransferase 1 (NTMT1): LOPAC validation of the NTMT1 SAHH-coupled ThioGlo3 Assay (AID 1347143);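 further: SAH from peptide methylation measured as thiol fluorescence via SAHH coupling and ThioGlo3; on the % scale 0 is the no-effect control and ±100 the full control effect; nearly all actives have a fitted effect of over 70% in size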
Method in brief: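 Inhibition of NTMT1 methylation of peptide SPKRIA is followed by converting SAH with SAHH and labelling the released thiol with ThioGlo3. Plates are read at 340/450nm before and 30 min after reagent addition, both at room temperature.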

Chain of N-terminal Xaa-Pro-Lys N-methyltransferase 1 (Homo sapiens) (Q9BV86 whole entry, looked up): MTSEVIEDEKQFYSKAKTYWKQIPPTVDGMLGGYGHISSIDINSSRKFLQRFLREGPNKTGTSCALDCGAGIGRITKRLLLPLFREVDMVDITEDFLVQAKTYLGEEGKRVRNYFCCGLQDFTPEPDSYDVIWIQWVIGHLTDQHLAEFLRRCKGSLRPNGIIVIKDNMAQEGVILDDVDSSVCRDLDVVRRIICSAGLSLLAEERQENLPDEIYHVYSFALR

C[C@](N)(Cc1ccc(O)cc1)C(=O)O
inactive: activity change, negative = cytotoxic [1] 6.85% [at 5.01 µM] | activity change, negative = cytotoxic [2] -3.72% [at 5.01 µM] | activity change, negative = cytotoxic [3] 9.36% [at 5.01 µM] | activity change, negative = cytotoxic [4] 8.57% [at 5.01 µM] | activity change, negative = cytotoxic [5] -10.9% [at 5.01 µM] | Potency [6] | activity change, negative = cytotoxicity [7] 15.9% [at 5.01 µM] | activity, negative = cytotoxic [8] -2.45% [at 5.01 µM] | activity change, negative = cytotoxicity [9] 3.67% [at 5.01 µM] | activity change, negative = cytotoxic [10] 0% [at 5.01 µM] | activity change, negative = cytotoxic [11] 10.4% [at 5.01 µM] | activity change, negative = cytotoxic [12] 0.623% [at 5.01 µM] | activity change, negative = cytotoxic [13] 0% [at 5.01 µM] | activity change, negative = cytotoxic [14] 17.6% [at 5.01 µM] | activity change, negative = cytotoxic [15] 11.7% [at 5.03 µM]

O=C(O)CN1C(=O)c2cccc3cccc(c23)C1=O
active: Potency [1] 2.93 µM | Potency [17] 26.1 µM | Potency [4] 16.5 µM | Potency [5] 18.5 µM | Potency [6] 3.29 µM | Potency [7] 20.8 µM | Potency [11] 3.69 µM
inactive: Potency [16] | outcome [3] | outcome [8] | outcome [9] | outcome [10] | outcome [14] | outcome [15]

CCN(CC)CCNC(=O)c1cc(Cl)c(N)cc1OC
inactive: Potency [16] | Potency [1] | Potency [2] | outcome [3] | Potency [17] | Potency [5] | Potency [7] | outcome [8] | outcome [9] | outcome [10] | Potency [11] | outcome [12] | outcome [13] | outcome [14] | outcome [18] | outcome [15]

CCCCC/C(C=O)=C\c1ccccc1
active: Potency [16] 2.93 µM | Potency [1] 9.27 µM | Potency [2] 26.1 µM | Potency [19] 5.22 µM | Potency [5] 14.7 µM | Potency [6] 6.57 µM
inactive: outcome [3] | Potency [17] | Potency [4] | Potency [7] | outcome [8] | outcome [9] | Potency [11]

O=c1cc[nH]c(=S)[nH]1
inactive: Potency [2] | outcome [3] | Potency [17] | Potency [4] | Potency [5] | Potency [7] | outcome [9] | outcome [10] | Potency [11] | outcome [12] | outcome [13] | outcome [14] | outcome [15]
active: Potency [16] 9.27 µM | Potency [1] 2.93 µM | Potency [6] 9.27 µM

C[C@@H]1C[C@H]2[C@@H]3C[C@H](F)C4=CC(=O)C=C[C@]4(C)[C@@]3(F)[C@@H](O)C[C@]2(C)[C@@]1(O)C(=O)CO
active: Potency [1] 13.1 µM | Potency [6] 23.3 µM
inactive: Potency [16] | Potency [2] | outcome [3] | Potency [17] | Potency [4] | Potency [5] | Potency [7] | outcome [8] | outcome [9] | outcome [10] | Potency [11] | outcome [12] | outcome [18] | outcome [15]

CCCCN(CCCC)CC(O)c1cc(Cl)cc2c1-c1ccc(Cl)cc1/C2=C/c1ccc(Cl)cc1 (stereo unspecified)
inactive: Potency [20]

C[C@H]1O[C@@H](n2cc(F)c(=O)[nH]c2=O)[C@H](O)[C@@H]1O
inactive: Potency [20]

Cc1ccc2nc(N)[nH]c(=O)c2c1Sc1ccncc1
active: Potency [16] 0.465 µM | Potency [1] 2.08 µM | Potency [17] 11.7 µM | Potency [6] 3.29 µM
inactive: Potency [2] | Potency [19] | outcome [3] | Potency [4] | outcome [9] | Potency [11] | outcome [12] | outcome [13]

O=C1N=C(O)CN1/N=C/c1ccc(-c2ccc([N+](=O)[O-])cc2)o1
inactive: Potency [16] | Potency [1] | Potency [2] | Potency [19] | Potency [17] | Potency [4] | Potency [5] | Potency [6] | Potency [7] | outcome [8] | outcome [9] | Potency [11] | outcome [12] | outcome [13] | outcome [14] | outcome [18] | outcome [15]
